Source: PubChem BioAssay AID624298 (National Center for Advancing Translational Sciences (NCATS), 2012)
Inconclusive results are not listed. A number with no mark means an inactive call. Activity calls are given as the source filed them. The call rests on the fitted dose curve; in most records, active means well fitted activation curve with a large enough effect; inconclusive means small, poorly fitted or top-dose-only effect; inactive means no such curve, though single readings can be large or run the other way.

assay: Activators of T cell receptors: Hit Validation; conditions: primary human leukocytes, cytokine release by HTRF, 48 h, TCR-stimulated with anti-CD3 beads; series mostly up to 46.1 µM; activation: at the top concentration; on activation: 0% is about no effect
Source text: Normally activation of naive T cells requires two signals. 1. A signal through the T cell receptor (TCR) which provides antigen specificity to the response. 2. Signals through co-stimulatory molecules, which are necessary for proliferation, survival and cytokine production. In the absence of co-stimulatory signals T cells are not effectively activated, and may even be rendered anergic or unresponsive to subsequent signaling. This lack of costimulation has been shown in multiple model systems to be a major factor in the limited strength and effectiveness of anti-tumor T cell responses. The goal of this project is to identify small molecule compounds that will stimulate T cell activation in the presence of TCR signaling but in the absence of co-stimulatory signals, thereby allowing activation of naive T cells in the absence of co-stimulation. Identification of such compounds would have clear experimental and clinical applications in instances where desirable antigen-specific immune responses are not generated due to a lack of co-stimulation, for example in the generation of anti-tumor responses.
In collaboration between the National Cancer Institute and NIH Chemical Genomics Center, a high-throughput amenable screen was developed to discover small molecules that co-stimulate and activate human T cell receptors. The screen will be carried out using a novel homogeneous time resolved fluorescence energy transfer (HTRF) assay to measure production of the cytokine IL-2 by activated T cells and will be tested against the NIH Molecular Libraries Small Molecule Repository (MLSMR). This is the same assay tested against the hits identified in the primary screen.
NIH Chemical Genomics Center [NCGC]
NIH Molecular Libraries Probe Centers Network [MLPCN]
Assay Submitter (PI): Richard Hodes, National Cancer Institute, NIH
Primary human leukocytes are incubated with a-CD3 beads and compounds for 48 hr. The amount of secreted IL-2 is then assayed with a HTRF IL-2 kit. The presence of IL-2 cytokine captures the detection reagents and brings the a-IL-2-K and a-IL-2-d2 into close proximity. Upon excitation with 320nm light, the europium cryptate is capable of transferring energy to acceptor molecules within close proximity, resulting in acceptor molecule emission at 665nm.
Potency means the concentration at half of the fitted maximal effect.

Row | Structure (SMILES) | activation | Potency
1 | Cc1ccc(S(=O)(=O)NC23CC4CC(CC(C4)C2)C3)cc1 | 4.65% | 
2 | CC(=O)c1cccc(S(=O)(=O)N2CCC(C(=O)Nc3cccc(C(=O)NC4CC4)c3)CC2)c1 | 2.12% | 
3 | CCOC(=O)C1CCCN(C(=O)c2cccc(S(=O)(=O)N3CCCC3)c2)C1 (stereo not given) | -2.23% | 
4 | CN1C(=O)c2ccccc2Sc2ccc(NC(=O)N3CCOCC3)cc21 | -1.97% | 
5 | Cc1nn(Cc2ccccc2)c(C)c1C(=O)N1CCN(S(=O)(=O)/C=C/c2ccccc2)CC1 | 9.83% | 
6 | CN(CC(=O)NCC(=O)Nc1ccc(F)cc1)C1CCS(=O)(=O)C1 (stereo not given) | 4.94% | 
7 | CCOC(=O)c1c(NC(=O)c2ccc(N3C(=O)C4C5C=CC(C5)C4C3=O)cc2)sc2c1CCCC2 (stereo not given) | -5.99% | 
8 | N#Cc1ccccc1Sc1ccccc1C(=O)OCC(=O)NC12CC3CC(CC(C3)C1)C2 | 5.04% | 
9 | Cc1ccc(C(=O)NNC(=O)COC(=O)COc2ccccc2C#N)cc1 | 2.22% | 
10 | CC(C)N1C(=O)C(=O)N(CC(=O)N2CCc3ccccc32)C1=O | 9.24% | 
11 | Oc1ccc(/C=N\Nc2nncc(-c3ccccc3)n2)cc1 | 10.3% | 
12 | O=C(COC(=O)/C=C/c1cccc(Br)c1)Nc1cccc(S(=O)(=O)NC2=NCCC2)c1 | 4.02% | 
13 | CN(CC(=O)Nc1ccc(N2CCOCC2)cc1)C(=O)c1ccc(CS(C)(=O)=O)cc1 | 6.41% | 
14 | CC1(NC(=O)CCNC(=O)c2ccc(C(C)(C)C)cc2)CCS(=O)(=O)C1 (stereo not given) | 6.9% | 
15 | CCN(C(=O)CSc1nnc(C2CC2)n1-c1ccccc1)C1CCS(=O)(=O)C1 (stereo not given) | -6.94% | 
16 | O=C(OCc1cc(=O)n2cc(Br)ccc2n1)C1COc2ccccc2O1 (stereo not given) | 6.24% | 
17 | COc1cccc(-n2c(SCC(=O)NC3CCS(=O)(=O)C3)nc3ccccc3c2=O)c1 (stereo not given) | -5.08% | 
18 | NC(=O)c1ccccc1 | -2.92% | 
19 | Cc1ccc(NC2=CC(=O)C(=O)c3ccccc32)c(C)c1 | 10.8% | 
20 | CN(C)S(=O)(=O)c1ccc2oc(SCC(=O)c3c(N)n(C4CC4)c(=O)[nH]c3=O)nc2c1 | 6.21% | 

Row | Structure (SMILES) | activation | Potency
21 | COc1ccc(S(=O)(=O)Nc2ccc3cn[nH]c3c2)cc1[N+](=O)[O-] | -4.82% | 
22 | COc1cc(C(=O)OCCCN2CCCN(CCCOC(=O)c3cc(OC)c(OC)c(OC)c3)CC2)cc(OC)c1OC | -2.16% | 
23 | CCOc1ccc(/C=N/NC(=O)c2ccc(O)cc2)cc1CN1CC2CC(C1)c1cccc(=O)n1C2 (stereo not given) | 14.2% | 
24 | COc1ccc(OC)c(NC(=O)CSc2nc3[nH]c(=O)cc(O)c3s2)c1 | 10.8% | 
25 | CC1CCCC(C)N1C(=O)COC(=O)C12CC3CC(CC(Cl)(C3)C1)C2 (stereo not given) | 4.37% | 
26 | C[C@@H]1O[C@@H](O[C@H]2[C@H](Oc3cc(O)c4c(c3)O[C@H](c3ccc(O)cc3)CC4=O)O[C@H](CO)[C@@H](O)[C@@H]2O)[C@H](O)[C@H](O)[C@H]1O | -5.16% | 
27 | C/C(=N\NC(=O)COc1ccc([N+](=O)[O-])cc1)c1ccco1 | 11.5% | 
28 | Cc1cc(OCC(=O)OCC(=O)NCC2CCCO2)ccc1Cl (stereo not given) | 26.6% | 
29 | O=S(=O)(Nc1cc(Cl)ccc1-n1cncn1)c1ccc(F)cc1 | 7.59% | 
30 | CC1(C)Cc2cccc(OCC(=O)NCc3ccc(F)cc3)c2O1 | 4.68% | 
31 | CCOC(=O)c1ncn2c1[C@@H]1CCNC1C(=O)c1cc(OC)ccc1-2 (stereo not given in full) | -4.11% | 
32 | O=C(CCOc1ccccc1)Nc1ccc(S(=O)(=O)Nc2ncccn2)cc1 | -10.8% | 
33 | O=C1c2ccccc2C(=O)N1CCCC(=O)N1CCCc2ccccc21 | 0.64% | 
34 | O=C(c1cc(-c2ccc(F)cc2)nc2ccccc12)N1CCN(C2CCS(=O)(=O)C2)CC1 (stereo not given) | -0.39% | 
35 | CN(C)c1ccc(C=c2c3ccccc3n3c2c2ccccc2[n+]3C)cc1 |  | 560 nM (active)
36 | O=C(CCCN1CCC(C(=O)c2ccc(F)cc2)CC1)c1ccc(F)cc1 | -2.18% | 
37 | O=C(NCCCNCc1ccccc1)/C(=N\O)c1ccccc1 | 6.08% | 
38 | CCOC(=O)c1c(C)[nH]c(C(=O)OCC(=O)Nc2ccccc2)c1C | 3.16% | 
39 | COc1ccc(-n2c(=O)c(CCC(=O)NCCc3ccccc3F)nc3ccccc32)cc1 | 11.5% | 
40 | N#Cc1ccc(CN2CCN(C(=O)c3cc(Cl)c4c(c3)OCCO4)CC2)cc1 | 12.1% | 
